# Source: the supplement of paper PMC6555819
# Columns and labels:
# Test in all cases: PBM binding z-score (relative to random genomic background probes); higher = stronger binding; sequences stand for … in GC…GCGATTGACAGCGTAGAATGAAGG
# [1] = system: PPARg:RXRa DBDmut IVT, anti-RXR (DBD mutation: RXRa K156A/R161A, NR concentration 270 nM, RXRa partner concentration 90 nM)
# In short: (§1)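 For binding z-scores, the reference was random background probes on custom Agilent 4×180K protein-binding microarrays. These arrays were incubated 1 h with ligand-free nuclear receptor dimers in PBS pH 7.4, 2% milk, 0.02% Triton X-100, 1 mM DTT, 0.2 mg/mL BSA and 0.4 mg/ml salmon testes DNA. Fluorescence was scanned after antibody detection of each partner (one per run) and regression-normalized.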
# [2] = system: PPARg:RXRa IVT, anti-PPARg (NR concentration 270 nM, RXRa partner concentration 90 nM)
# In short: as §1
# [3] = system: PPARg DBDmut:RXRa IVT, anti-PPARg (DBD mutation: PPARg1 K132A/R137A, NR concentration 270 nM, RXRa partner concentration 90 nM)
# In short: as §1
# [4] = system: PPARg DBDmut IVT, anti-PPARg (DBD mutation: PPARg1 K132A/R137A, NR concentration 270 nM)
# In short: as §1
# [5] = system: PPARg homodimer (NR concentration 180 nM)
# In short: as §1
# [6] = system: PXR:RXRa (NR concentration 270 nM, RXRa partner concentration 90 nM)
# In short: as §1
# [7] = system: PXR homodimer (NR concentration 270 nM)
# In short: as §1
# [8] = system: RARa homodimer (NR concentration 270 nM)
# In short: as §1
# [9] = system: RARb:RXRa (NR concentration 270 nM, RXRa partner concentration 90 nM)
# In short: as §1
Sequence,PBM binding z-score [1],PBM binding z-score [2],PBM binding z-score [3],PBM binding z-score [4],PBM binding z-score [5],PBM binding z-score [6],PBM binding z-score [7],PBM binding z-score [8],PBM binding z-score [9]
TCTTGTAGATCAAAGGTTAAGACAGCCGAAGCCT,2.1,3.94,1.03,0.9,1.28,2.12,-0.0752,0.276,1.91
CCTTACGGGTCAAGGTAATAGCACGGGTGGTACG,1.83,3.41,0.176,-0.496,1.93,2.54,0.213,0.734,4.1
CAGACTAGGTCAAAGGTCAAAGTCGAGCCAACCA,7.65,8.8,3.31,3.18,5.71,7.16,1.95,2.03,5.64
CAAACTAGGTCACCGGAAAGTCAAAGTCCGCATG,8.88,9.33,3.21,3.47,2.67,2.14,0.0377,0.631,4.72
AATACAGGGTCACTAGGCCCGAGTAGGTACGAAT,2.32,4.28,2.04,0.859,1.77,2.94,0.0617,0.416,4.14
AGTCAGAGTTCATCTAGGTAACGTAAGATATGCT,0.73,2.55,1.05,0.893,1.46,5.25,9.2,1.13,4.3
ATCCAAAGGTCGAGGTGAGTATAGAGAAAGGGAA,0.646,2.87,1.42,1.42,1.71,2.84,0.536,1.18,4.43
CAAACTAGGTCACCGGAAGGTCAAAGTTCGCATG,8.66,9.06,4.1,1.26,7.21,6.49,3.62,3.06,5.44
CGAACGAGGTCAGAACAGGACAGTGAAGGATGAT,3.38,4.26,0.826,0.461,1.39,3.87,0.676,0.667,4.4
ATATGGAGGTTAAGGGTCATTCAGGTTGGTTCGC,3.59,5.42,3.41,2.22,4.57,6.14,3.95,3.41,3.97
CCGACTGGGTCAAAGGTTACCATACTCAGTACGA,6.05,7.26,1.18,0.000446,1.89,5.14,-0.223,0.785,4.1
GATCCAGGGTCAGCTAGAGGCCAGAGTATGGAAA,0.393,1.96,-0.6,-0.817,1.89,3.27,-0.25,-0.417,4.24
GACACAGGGTCAGCTAGAGGCCAGAGTATGGAAA,0.69,1.9,-0.301,-0.892,1.74,2.92,-0.286,-0.561,4.26
CCTAGTGGGCCAAAGGTCATTGATTCCAATGCTC,5.71,7.73,2,0.985,7.49,5.83,3.2,3.01,4.62
CAAACTAGGTCACAGAGGTCGAAGTCCGTGCGTA,8.27,8.42,2.27,0.791,2.22,4.41,3.65,0.511,4.35
ACTAGCAGGTCAAGGGTCACTCAAGATTAGTCCG,4.43,6.12,1.23,1.92,3.91,5.82,0.469,1.38,4.86
TAGCCTAGGTCATGGGCCAGTTTACCACGCGAAC,1.76,3.27,-0.261,-0.602,1.68,2.12,-0.368,-0.379,3.82
CGGCCAAGGTCAAAGGTCAGTGAAGAGATGACGG,3.94,5.66,0.246,-0.114,7.63,7.3,1.98,4.91,6.06
CGTCCAAGGTCAAAGGTCAGTAAAGAGATGACGG,4.06,5.78,0.533,0.691,4.4,7.16,1.34,4.03,5.99
TAGCCTAGGTCATTCAGGGGCCAGAATAGAAAGC,1.69,2.95,-0.139,0.318,1.44,2.48,0.043,-0.355,4
TCATATAGGTAAAAGGTCAAAGTCGGTGTGGTAA,5.65,6.93,2.69,3,5.82,5.94,2.41,4.73,4.88
CACACTAGGTCAAGAGGTCAAAGTCCGCTTCCCG,7.22,7.67,2.76,1.84,7.46,6.33,3.75,3.81,5.28
GATACAGGGTCAGCTAGAGGTCAGAGTATGGAAA,1.65,3.52,0.365,-0.0888,6.51,5.99,1.34,1.59,5.32
ATCGAAAGGTCGAAGGTCAGTATACCCACCCGAA,0.724,3.24,0.938,0.568,2.47,5.13,0.812,1.68,4.54
AGTCAAAGTTCATCTTGGTAACGTAAGATATGCT,0.418,2.63,0.383,1.1,2.64,4.92,6.26,1.55,4.95
CGTCCAAGGTCAGATAGGTCAGTGAATGCCGAGT,1.9,2.41,-0.168,0.165,2.95,4.33,4.32,1.22,5.1
